SMARCA2 act: activators of SMARCA2 function; MG213 cells, MMTV-luciferase reporter, dexamethasone, overnight; hit rate 1% among 370,000; AID 652017; activation, % at 9.1 µM; in the data active = activation above about 7.8%
hcDAF-12 act: activators of H. contortus DAF-12 nuclear receptor | HEK293 hcDAF-12 lit1-tk-luc reporter, luminescence; 0% DMSO, 100% Δ7-dafachronic acid | activation, % at 6.8 µM | hit rate 1.4% among 370,000 | AID 652067;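 active = activation above the mean of all tested compounds plus 3 SD, cut at about 5.5% in these data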
ssDAF-12 act: S. stercoralis DAF-12 activation, primary screen; hit rate 1% among 370,000; AID 652126; activation, % at 6.8 µM; HEK293 ssDAF-12/GRIP1 lit1-tk-luc reporter, luminescence; % of 3 µM dafachronic acid response;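 active = activation above the mean over all tested compounds plus 3 SD, cut at about 0.9% in these data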
DAX1 inh-1: inhibits human nuclear receptor DAX1 | P51843 | inhibition, % at 6.75 µM | HEK293 Gal4-DAX1 luciferase reporter, luminescence | hit rate 0.99% among 340,000 | AID 504766;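 active = inhibition above the mean over all tested compounds plus 3 SD, cut at about 4.2% in these data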;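 also: inhibition shows as a rise in luminescence from relieved DAX1 repression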
Target sequence (P51843 207-470 limits assumed): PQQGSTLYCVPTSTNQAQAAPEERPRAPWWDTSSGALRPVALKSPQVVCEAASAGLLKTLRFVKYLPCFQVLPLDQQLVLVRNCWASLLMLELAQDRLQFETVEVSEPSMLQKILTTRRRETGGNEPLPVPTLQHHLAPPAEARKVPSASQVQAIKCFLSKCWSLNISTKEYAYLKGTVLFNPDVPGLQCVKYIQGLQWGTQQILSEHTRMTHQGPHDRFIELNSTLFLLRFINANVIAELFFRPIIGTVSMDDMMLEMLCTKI
hgDAF12 agonist: hgDAF-12 agonism, primary luciferase screen. HEK293 GAL4-hgDAF12 UAS-luciferase reporter, agonist luminescence; normalized to butyrate control. hit rate 1.8% among 370,000. activation, % at 6.8 µM;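 active = activation above a cutoff set at the mean of all screened compounds plus 3 SD, cut at about 10% in these data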
DAX1 inh-2: inhibitors of DAX1 repression of SF-1 activated StAR promoter. HEK293T StAR-luciferase reporter, SF-1/DAX-1 repression relief. hit rate 1.1% among 370,000. inhibition, % at 6.8 µM;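 active = inhibition above the mean over all tested compounds plus 3 SD, cut at about 3.6% in these data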;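 also: higher inhibition means more luminescence from relief of DAX-1 repression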
LXR ag: counter-screen for hcDAF-12 agonists: agonists of human LXR-beta | HEK293 Gal4-LXR tk-luc reporter, luminescence, 24 h; normalized: DMSO 0%, positive control 100% | shares compounds with hcDAF-12 act | activation, % at 6.8 µM | AID 743027 | 3,400 tested, under 10 active;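 active = mean percent activation of the reporter above a cutoff set as the average over tested compounds plus their standard deviation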
Target sequence (P55055 whole entry, looked up, the tested form may be a part): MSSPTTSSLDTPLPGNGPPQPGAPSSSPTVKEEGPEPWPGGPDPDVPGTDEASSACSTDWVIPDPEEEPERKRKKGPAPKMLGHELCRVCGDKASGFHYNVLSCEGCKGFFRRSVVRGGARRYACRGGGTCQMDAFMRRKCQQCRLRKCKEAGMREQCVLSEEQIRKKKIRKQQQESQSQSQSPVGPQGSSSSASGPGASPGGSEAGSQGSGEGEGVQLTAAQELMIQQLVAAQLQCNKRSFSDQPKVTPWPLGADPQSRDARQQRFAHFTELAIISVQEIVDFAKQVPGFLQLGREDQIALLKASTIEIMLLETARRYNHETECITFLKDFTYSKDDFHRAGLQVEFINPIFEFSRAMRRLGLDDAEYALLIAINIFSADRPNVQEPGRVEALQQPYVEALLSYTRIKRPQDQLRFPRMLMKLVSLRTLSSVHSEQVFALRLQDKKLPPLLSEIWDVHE
hcDAF12 ag: hcDAF-12 agonism, confirmation assay; AID 743032; HEK293 hcDAF-12 lit1-tk-luc reporter, luminescence; % of Δ7-dafachronic acid response; hit rate 61% among 3,400; shares compounds with hcDAF-12 act; activation, % at 6.8 µM;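 active = mean activation across triplicate tests above the threshold derived from the earlier primary screen, cut at about 5.5% in these data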
hgDAF12 ag: confirmation of H. glycines DAF-12 agonists. shares compounds with hgDAF12 agonist. HEK293 GAL4-hgDAF12 luciferase reporter, agonist mode; percent of butyrate response. activation, % at 6.8 µM. hit rate 80% among 3,300. AID 743050;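 active = mean activation over triplicate wells above the hit cutoff derived from the earlier primary screen, cut at about 11% in these data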
LXR ag 2: counter-screen for DAF-12 agonists: agonists of human LXR-beta. shares compounds with hgDAF12 agonist. HEK293 Gal4-LXR luciferase reporter, 24 h. activation, % at 6.8 µM. 3,300 tested, under 10 active. AID 743051;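 active = mean activation of the triplicate above a set limit carried over from the primary screen, none filed active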
Of the large screens only hits and unclear results are named; the others gave an inactive call (follow-up assays come after a bar, where shown). In the library only some 4.8% were active in any assay of this set; here they are far more common.

Cc1ccc(Nc2nc(-c3ccccc3)cs2)nc1	hcDAF-12 act 19, ssDAF-12 act 1.9, hgDAF12 agonist 13, DAX1 inh-2 3.7 | LXR ag inactive | hcDAF12 ag 17 | hgDAF12 ag 23 | LXR ag 2 inactive
COC(=O)C1CN(Cc2ccccc2)CCS(=O)(=O)N1Cc1cn(Cc2ccccc2Br)nn1 (configuration not stated)	none (no result: DAX1 inh-1)
O=C(Nc1ccccn1)c1cccc(S(=O)(=O)N2CCOCC2)c1	none
c1ccc(Nc2nc(-c3ccccc3)ns2)cc1	hcDAF-12 act 16, ssDAF-12 act 2.0, hgDAF12 agonist 22 | LXR ag inactive | hcDAF12 ag 9.5 | hgDAF12 ag 29 | LXR ag 2 inactive
CC(C)CNC(=O)CCCc1c[nH]c2ccccc12	none
Cc1cc(C)n2c(SCc3cccs3)nnc2n1	none
Cn1c(NC(=O)c2ccc(F)cc2)nc2ccccc21	hcDAF-12 act 14, ssDAF-12 act 1.9, hgDAF12 agonist 19 | LXR ag inactive | hcDAF12 ag 15 | hgDAF12 ag 21 | LXR ag 2 inactive
Cc1ccc(NC(=O)Cn2nnc3ccccc32)cc1	none (no result: DAX1 inh-1)
Cc1ccc(CNc2nc3ccccc3n2C)cc1	hcDAF-12 act 16, ssDAF-12 act 3.6, hgDAF12 agonist 21 | LXR ag inactive | hcDAF12 ag 16 | hgDAF12 ag 20 | LXR ag 2 inactive
O=C1Nc2ccccc2N=C(c2ccc3c(c2)OCO3)C1N(C(=O)c1ccnc2ccccc12)c1ccccc1 (configuration not stated)	none (no result: DAX1 inh-1)
CC(C)COCc1ccc(O)c2ncccc12	none
CCOC(=O)N1CCN(C(=O)CCC(=O)N2CCOc3ccc(C)cc32)CC1	none
Cc1ccc(N/C=C(/C#N)c2ccsc2)cc1C	hcDAF-12 act 7.2, ssDAF-12 act 1.5, hgDAF12 agonist 15 | LXR ag inactive | hcDAF12 ag 8.1 | hgDAF12 ag 22 | LXR ag 2 inactive
COc1ccc2nc(NC(=O)c3cnccn3)sc2c1	hcDAF-12 act 8.6, ssDAF-12 act 1.1, hgDAF12 agonist 15.3, DAX1 inh-2 3.6 | LXR ag inactive | hcDAF12 ag inactive | hgDAF12 ag 15.0 | LXR ag 2 inactive
Cc1cc(C)nc(NC(=S)Nc2cccc(F)c2)c1	none
COc1ccc(NC(=O)COC(=O)CC2CCCCC2)cc1	none
Cc1ccc2oc(-c3ccccc3)c(C(=O)O)c(=O)c2c1	hcDAF-12 act 6.7, hgDAF12 agonist 18.4 | LXR ag inactive | hcDAF12 ag 6.1 | hgDAF12 ag 18.4 | LXR ag 2 inactive
O=C(CSc1nnc(-c2cnccn2)n1-c1ccccc1)c1ccccc1Br	none (no result: DAX1 inh-1)
CC(=O)OCc1nc2ccccc2s1	hcDAF-12 act 7.7, hgDAF12 agonist 12, DAX1 inh-2 4.0 | LXR ag inactive | hcDAF12 ag 12
CCOC(=O)[C@]12CCCCC/C=C\1N(Cc1ccc(OC)cc1)C(=O)[C@H]2CC(=O)N1CCSCC1	none (no result: DAX1 inh-1)
Clc1ccc2nc(-c3ccccc3)cn2c1	hcDAF-12 act 11.2, ssDAF-12 act 1.9, hgDAF12 agonist 17.8 | LXR ag inactive | hcDAF12 ag 9.7 | hgDAF12 ag 18.1 | LXR ag 2 inactive
CCC(C(=O)Nc1ccccc1N1CCCC1)c1cccc(OC)c1 (configuration not stated)	none (no result: DAX1 inh-1)
CCN(CC)S(=O)(=O)c1ccc(C(=O)OCC(=O)Nc2ccc(-c3nc4ccc(C)cc4s3)cc2)cc1	hcDAF-12 act 7.6, hgDAF12 agonist 14, DAX1 inh-2 4.0 | LXR ag inactive | hcDAF12 ag 8.9 | hgDAF12 ag 23 | LXR ag 2 inactive
O=C(Nc1nccs1)c1ccc2ccccc2c1	hcDAF-12 act 17, ssDAF-12 act 2.2, hgDAF12 agonist 21 | LXR ag inactive | hcDAF12 ag 14 | hgDAF12 ag 26 | LXR ag 2 inactive
CCN(CC)C(=O)CSc1nnc(-c2ccc(C(C)(C)C)cc2)n1Cc1ccco1	none (no result: DAX1 inh-1)
CCCCN(C)C(=O)c1cn(C(C)c2ccccc2)nn1 (configuration not stated)	none (no result: DAX1 inh-1)
COC(=O)c1cc(-c2cccc3c2sc2ccccc23)c(=O)n2c1CCC2	none (no result: DAX1 inh-1)
O=c1c2ccccc2oc2cc(NCCCn3ccnc3)ccc12	hcDAF-12 act 7.2, ssDAF-12 act 1.2, hgDAF12 agonist 13.9, DAX1 inh-2 3.7 | LXR ag inactive | hcDAF12 ag inactive | hgDAF12 ag 17.2 | LXR ag 2 inactive
CCCC(C)NNC(=O)c1cc2ccccc2[nH]1 (configuration not stated)	none
O=C(NCCCn1ccnc1)c1cc2ccccc2oc1=O	none
Cc1cc(C)c2c(N)c(C(=O)Nc3ccc(F)cc3)sc2n1	hcDAF-12 act 8.8, hgDAF12 agonist 14 | LXR ag inactive | hcDAF12 ag 16 | hgDAF12 ag 24 | LXR ag 2 inactive
Cc1cc(C)nc(Nc2nc3ccccc3s2)n1	hcDAF-12 act 14, hgDAF12 agonist 17, DAX1 inh-2 4.5 | LXR ag inactive | hcDAF12 ag 15 | hgDAF12 ag 19 | LXR ag 2 inactive
Cn1c(=O)cc(OCCCC(=O)Nc2cc(-c3cn[nH]c3)ccn2)c2ccccc21	none (no result: SMARCA2 act, DAX1 inh-1, DAX1 inh-2)
COC(=O)[C@]12C[C@H](CC(=O)NCCCN3CCCC3=O)C(=O)N(Cc3ccccc3)C1=C[C@H](C1CCCC1)O[C@@H]2C	none (no result: DAX1 inh-1)
Cc1cccc(Nc2nc(-c3ccc(F)c(C)c3)cs2)n1	hcDAF-12 act 9.0, ssDAF-12 act 1.2, DAX1 inh-1 5.4, hgDAF12 agonist 14 | LXR ag inactive | hcDAF12 ag 7.7 | hgDAF12 ag 17 | LXR ag 2 inactive
O=C(Nc1c(-c2ccccc2)nc2ncccn12)C1CC1	none (no result: DAX1 inh-1)
Cc1ccc(C(=O)Nc2ccc3c(c2)OCCO3)o1	hcDAF-12 act 9.2, hgDAF12 agonist 13 | LXR ag inactive | hcDAF12 ag inactive | hgDAF12 ag 14 | LXR ag 2 inactive

Bioassay records from PubChem BioAssay.
